Whole data set: some 33,000 sequences, median “E-score (-0.5 to 0.5)” near -0.043, cut for the highest 2% near 0.37. The list comes from a sample in which the highest values are over-represented; it also holds similar and randomly drawn sequences.
target: T1, Upc2 (UniProt Q12151); assay: PBM E-score (8-mer binding enrichment) (E-score (-0.5 to 0.5)); higher = stronger / more preferred TF binding; conditions: protein concentration: 200 nM; construct: GST-full length
T1 sequence: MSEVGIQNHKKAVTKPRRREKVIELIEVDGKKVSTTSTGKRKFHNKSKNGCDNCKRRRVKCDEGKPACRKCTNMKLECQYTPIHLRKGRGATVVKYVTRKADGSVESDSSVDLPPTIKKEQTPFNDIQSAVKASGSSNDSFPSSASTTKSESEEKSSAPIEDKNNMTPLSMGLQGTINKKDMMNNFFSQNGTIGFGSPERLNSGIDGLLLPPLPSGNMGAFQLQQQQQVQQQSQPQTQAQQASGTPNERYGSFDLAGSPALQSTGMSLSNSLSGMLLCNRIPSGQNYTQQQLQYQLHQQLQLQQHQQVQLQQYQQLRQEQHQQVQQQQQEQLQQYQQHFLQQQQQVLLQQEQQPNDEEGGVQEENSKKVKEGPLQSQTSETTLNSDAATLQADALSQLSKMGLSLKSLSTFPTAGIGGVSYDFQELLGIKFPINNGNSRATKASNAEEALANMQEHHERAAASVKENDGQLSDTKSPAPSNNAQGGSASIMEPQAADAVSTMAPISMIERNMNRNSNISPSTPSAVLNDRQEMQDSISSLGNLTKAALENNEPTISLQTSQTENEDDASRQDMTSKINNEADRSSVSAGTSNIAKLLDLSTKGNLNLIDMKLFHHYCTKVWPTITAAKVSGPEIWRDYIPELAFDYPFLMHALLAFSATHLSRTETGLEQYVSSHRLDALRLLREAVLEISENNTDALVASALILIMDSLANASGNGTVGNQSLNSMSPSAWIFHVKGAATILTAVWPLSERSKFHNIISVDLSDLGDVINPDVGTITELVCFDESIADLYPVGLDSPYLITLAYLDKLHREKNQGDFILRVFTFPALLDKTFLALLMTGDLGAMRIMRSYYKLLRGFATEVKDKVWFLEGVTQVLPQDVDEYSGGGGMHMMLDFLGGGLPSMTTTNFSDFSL
Procedure, shortened: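 Masliner-normalised scans of fluorescent anti-GST signal were the basis for scoring. That signal came from GST-tagged yeast transcription factors applied at about 100-200 nM to double-stranded universal all-10-mer Agilent arrays on fresh or once-stripped slides. Each ungapped eight-base word, pooled with its reverse complement, received an E-score from the Universal PBM Analysis Suite.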

Sequence | PBM E-score
GTTTCGAA | 0.0998
AAAGAAGT | -0.0114
GCGAACAA | 0.139
ATCTGGTA | 0.044
ATTTCGTA | 0.431
TCTCACCA | -0.14
CAGTGCAC | -0.136
GATACGCA | 0.276
ATACGAAC | 0.472
CAAACGCA | 0.258
CGTCGGGC | -0.231
CCTTGCGA | -0.195
ACGACTCG | 0.381
CACCGTAG | 0.0923
AATTTACG | 0.335
AAGTCGTA | 0.416
CTACCATC | 0.00378
GGTATGAA | 0.0119
CGTAACGC | 0.324
CATCTTGG | -0.305
AAATACGA | 0.449
ACGTACAG | 0.3
ACCAGAAC | 0.0633
ACGAGAGA | 0.343
GTCTCACA | -0.0791

Sequence | PBM E-score
GGACGAAC | 0.0508
ATGTCATG | -0.0317
GACGACTA | -0.171
ACCGATTG | 0.0763
ATTGGAAC | -0.0244
CCTGCGCG | -0.0152
TCCTCAAA | -0.24
CTACGATC | 0.288
GCAGATCA | -0.161
TAACGGGA | 0.0733
CTCGTATC | 0.473
CTCGTTCA | 0.476
GCCAAACA | -0.0676
TCGCATAA | 0.383
ATACGGAT | 0.357
CCGAGTAC | 0.196
CCGTAAGA | 0.21
CTACGATA | 0.31
AGACGAAT | 0.0524
AACGACAA | 0.402
CAACGATG | 0.0412
AGGGAACA | -0.22
CGCGTAAA | 0.354
GCCTCCGC | -0.121
ATTAACGA | 0.424

Sequence | PBM E-score
AATACGTA | 0.196
CAGCACAA | 0.0156
ATGTCGTG | -0.0693
GCGCACTA | -0.00558
GGGAGGAA | -0.119
GGGTCGAA | 0.0267
AGTGCGAT | 0.0239
GCCAGACC | -0.138
GGCAATCA | -0.196
AAGGTACT | 0.00877
ACACTGCA | -0.0747
CCGTACCG | 0.389
CCCTACGG | -0.0948
AGCGCAAC | 0.149
ACGAACGT | 0.32
CTTCGCTC | 0.208
AGCTAATC | -0.0679
AGTTTTCA | -0.0402
TCGTTTCA | 0.406
CAACGAGC | 0.286
ACTAAACA | -0.109
ATGGTACG | 0.388
AACGAATA | 0.381
ACAACGAC | 0.258
AGTACAGC | -0.156

Sequence | PBM E-score
ATACGAAT | 0.459
ATGTCCTA | 0.0227
CATGAGGC | -0.218
TGTAGGAA | -0.0273
CAACAAGC | -0.163
CGTTAAAA | 0.364
GATACGAA | 0.454
TCTCCTAA | -0.00947
GGCCGTAA | 0.255
CCGGGCTA | -0.18
AAAGAGGT | -0.182
AGAGGACG | -0.0919
CGTCGTCC | -0.154
CGGTTACA | 0.156
GCACGTTA | 0.182
CGCCTGTA | -0.0476
GTGGTTGA | -0.0855
ACCCTCGA | -0.244
CTACGGGA | 0.00845
CGAACAAA | 0.183
AGTAACCA | -0.164
CTAAATTC | 0.0497
GCGTTCCA | 0.11
CCGTACCA | 0.368
GCTGTGAC | 0.111

Sequence | PBM E-score
CCTATGAG | -0.28
ACCGTAAC | 0.27
CACGTAAG | 0.105
TACGAACA | 0.452
ATCGTACC | 0.455
GCCGTACC | 0.379
CTCGTTGC | 0.356
TCAAACAA | -0.0805
CGATACAA | 0.0776
CACGTTAA | 0.131
AGCCACAC | -0.00233
GTACGACA | 0.468
ACACGCGT | 0.152
ACTCGACC | -0.0381
AACACCTT | 0.0752
ACTTCTGA | -0.307
ATCTGAAG | -0.202
AACATCCA | -0.0529
TCGCACGA | 0.0732
CCTCTATC | -0.122
AGGAACGC | 0.114
CGGCCGTA | 0.378
ACCGTAAT | 0.0464
AGTTAGCA | -0.0102
AACGAGAA | 0.422

Sequence | PBM E-score
CACGAATA | 0.175
GTCGTACA | 0.483
AGCGTATG | 0.268
ACGAGTGC | 0.377
TCAGCCAA | -0.177
CCGACGGA | -0.0042
ATGTATAC | 0.263
AGCGTTCC | 0.117
CACCACCC | -0.124
CGTTCCCA | 0.373
ATCATCTG | -0.129
CTAACCGC | 0.0621
AGAGTGGG | 0.0465
ACACTCAT | -0.233
CAGGGTAA | -0.14
AACCCTCT | -0.202
GCGACGGA | 0.0438
ATCGTACG | 0.435
AGTCCTGA | -0.291
GTTCGTTA | 0.403
GCAGTTTA | 0.0629
AATCTGAA | -0.00542
CCAGTGAC | -0.217
AAGGACGT | 0.0675
AGCTTTTA | 0.163

Sequence | PBM E-score
CGCTCGTC | 0.127
CGGGACCC | -0.177
CTTGCACC | 0.0237
CCAACCCA | -0.236
AAAAACGT | 0.0237
GGATACTA | -0.183
CTCCACCA | -0.177
CTCCGTAC | 0.376
CAACGACG | 0.296
CCTATGCC | -0.13
CGTTCAGC | 0.396
ATATATCC | 0.0459
AACGATAG | 0.404
GTGTACGA | 0.479
AGTCGTCG | 0.0489
CATGCTAA | -0.2
AAGAGGAC | -0.242
CTAAACTC | 0.0155
TTATACAA | 0.0521
CCAGAGGA | -0.256
CGCAAATA | 0.0612
CCGTACCC | 0.379

From the supplement of paper PMC3334620
